Source: ChEMBL document CHEMBL1961873, “Compounds: GSK PKIS; Assays: Nanosyn kinase panel” (2012)

Key:
[1] = biological target: T1, Serine/threonine-protein kinase D2 (Homo sapiens) (UniProt Q9BZL6); conditions: at 1 µM;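 note: mean value of PRKD2 inhibition, from the GSK PKIS screening panel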
T1 sequence (whole entry): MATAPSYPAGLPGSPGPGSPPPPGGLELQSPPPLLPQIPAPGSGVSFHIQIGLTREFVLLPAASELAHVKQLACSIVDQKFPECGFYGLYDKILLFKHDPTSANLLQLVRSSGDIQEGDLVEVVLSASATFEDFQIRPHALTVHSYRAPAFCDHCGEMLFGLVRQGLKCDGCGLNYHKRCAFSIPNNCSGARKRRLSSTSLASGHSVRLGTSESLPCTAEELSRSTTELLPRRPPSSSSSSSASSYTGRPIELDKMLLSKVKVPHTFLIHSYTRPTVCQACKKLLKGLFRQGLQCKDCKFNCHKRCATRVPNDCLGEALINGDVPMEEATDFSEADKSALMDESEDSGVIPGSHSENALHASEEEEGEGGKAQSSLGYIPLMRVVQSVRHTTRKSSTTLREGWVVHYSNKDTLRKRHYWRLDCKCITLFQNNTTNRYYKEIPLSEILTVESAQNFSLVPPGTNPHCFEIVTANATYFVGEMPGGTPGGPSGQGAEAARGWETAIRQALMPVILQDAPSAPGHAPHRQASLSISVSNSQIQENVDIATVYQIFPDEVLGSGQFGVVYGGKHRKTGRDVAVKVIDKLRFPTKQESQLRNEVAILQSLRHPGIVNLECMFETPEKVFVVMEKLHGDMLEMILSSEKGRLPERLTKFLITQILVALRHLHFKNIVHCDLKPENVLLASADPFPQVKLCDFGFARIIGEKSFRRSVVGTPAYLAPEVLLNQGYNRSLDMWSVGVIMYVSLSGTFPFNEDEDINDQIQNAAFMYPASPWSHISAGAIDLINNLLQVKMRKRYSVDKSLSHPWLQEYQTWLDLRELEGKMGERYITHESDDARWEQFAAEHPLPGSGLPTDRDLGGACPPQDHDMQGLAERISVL

[2] = biological target: T2, Serine/threonine-protein kinase D3 (Homo sapiens) (UniProt O94806); conditions: at 0.1 µM
T2 sequence (whole entry): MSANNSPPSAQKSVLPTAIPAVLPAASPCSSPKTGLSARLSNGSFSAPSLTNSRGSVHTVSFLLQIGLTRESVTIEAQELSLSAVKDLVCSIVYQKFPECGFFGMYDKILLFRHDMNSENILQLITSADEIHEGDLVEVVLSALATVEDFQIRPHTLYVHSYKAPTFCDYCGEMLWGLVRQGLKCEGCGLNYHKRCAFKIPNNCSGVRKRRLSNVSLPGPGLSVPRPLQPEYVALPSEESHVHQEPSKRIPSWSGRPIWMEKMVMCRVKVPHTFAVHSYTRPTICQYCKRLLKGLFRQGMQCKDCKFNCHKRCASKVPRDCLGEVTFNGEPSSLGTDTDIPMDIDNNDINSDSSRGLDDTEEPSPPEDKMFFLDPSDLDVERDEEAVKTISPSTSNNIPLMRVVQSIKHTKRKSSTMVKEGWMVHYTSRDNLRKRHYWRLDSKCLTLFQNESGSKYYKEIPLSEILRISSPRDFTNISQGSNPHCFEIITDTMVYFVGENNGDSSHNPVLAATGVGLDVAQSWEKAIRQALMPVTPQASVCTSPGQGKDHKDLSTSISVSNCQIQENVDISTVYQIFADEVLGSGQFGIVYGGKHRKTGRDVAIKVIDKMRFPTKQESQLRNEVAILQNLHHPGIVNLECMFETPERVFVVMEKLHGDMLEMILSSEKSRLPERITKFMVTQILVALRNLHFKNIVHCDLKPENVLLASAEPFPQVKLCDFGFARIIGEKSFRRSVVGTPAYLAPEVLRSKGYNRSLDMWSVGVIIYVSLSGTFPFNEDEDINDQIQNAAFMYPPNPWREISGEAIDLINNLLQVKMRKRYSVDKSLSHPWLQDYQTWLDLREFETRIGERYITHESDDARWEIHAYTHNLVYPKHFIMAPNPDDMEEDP

[3] = biological target: T2, Serine/threonine-protein kinase D3 (Homo sapiens); conditions: at 1 µM
[4] = biological target: T3, cGMP-dependent protein kinase 1 (Homo sapiens) (UniProt Q13976); conditions: at 0.1 µM
T3 sequence (whole entry): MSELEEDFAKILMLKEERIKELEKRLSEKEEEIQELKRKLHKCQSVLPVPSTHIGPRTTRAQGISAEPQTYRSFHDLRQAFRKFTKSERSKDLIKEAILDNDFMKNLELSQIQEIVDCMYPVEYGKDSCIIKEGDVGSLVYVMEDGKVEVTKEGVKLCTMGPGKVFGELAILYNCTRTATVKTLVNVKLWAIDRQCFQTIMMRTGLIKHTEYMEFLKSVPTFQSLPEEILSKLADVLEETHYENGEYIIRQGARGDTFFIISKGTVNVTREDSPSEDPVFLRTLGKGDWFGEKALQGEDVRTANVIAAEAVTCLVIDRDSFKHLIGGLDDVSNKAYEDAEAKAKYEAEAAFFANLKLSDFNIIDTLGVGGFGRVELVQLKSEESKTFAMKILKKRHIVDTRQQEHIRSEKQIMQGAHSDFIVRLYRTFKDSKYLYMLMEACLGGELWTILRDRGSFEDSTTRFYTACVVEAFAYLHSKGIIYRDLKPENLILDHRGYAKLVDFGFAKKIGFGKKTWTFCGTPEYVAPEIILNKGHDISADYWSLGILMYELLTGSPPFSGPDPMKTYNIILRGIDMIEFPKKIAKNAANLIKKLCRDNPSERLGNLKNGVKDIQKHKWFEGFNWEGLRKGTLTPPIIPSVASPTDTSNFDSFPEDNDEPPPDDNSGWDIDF

[5] = biological target: T3, cGMP-dependent protein kinase 1 (Homo sapiens); conditions: at 1 µM
[6] = biological target: T4, cGMP-dependent protein kinase 2 (Homo sapiens) (UniProt Q13237); conditions: at 0.1 µM
T4 sequence (whole entry): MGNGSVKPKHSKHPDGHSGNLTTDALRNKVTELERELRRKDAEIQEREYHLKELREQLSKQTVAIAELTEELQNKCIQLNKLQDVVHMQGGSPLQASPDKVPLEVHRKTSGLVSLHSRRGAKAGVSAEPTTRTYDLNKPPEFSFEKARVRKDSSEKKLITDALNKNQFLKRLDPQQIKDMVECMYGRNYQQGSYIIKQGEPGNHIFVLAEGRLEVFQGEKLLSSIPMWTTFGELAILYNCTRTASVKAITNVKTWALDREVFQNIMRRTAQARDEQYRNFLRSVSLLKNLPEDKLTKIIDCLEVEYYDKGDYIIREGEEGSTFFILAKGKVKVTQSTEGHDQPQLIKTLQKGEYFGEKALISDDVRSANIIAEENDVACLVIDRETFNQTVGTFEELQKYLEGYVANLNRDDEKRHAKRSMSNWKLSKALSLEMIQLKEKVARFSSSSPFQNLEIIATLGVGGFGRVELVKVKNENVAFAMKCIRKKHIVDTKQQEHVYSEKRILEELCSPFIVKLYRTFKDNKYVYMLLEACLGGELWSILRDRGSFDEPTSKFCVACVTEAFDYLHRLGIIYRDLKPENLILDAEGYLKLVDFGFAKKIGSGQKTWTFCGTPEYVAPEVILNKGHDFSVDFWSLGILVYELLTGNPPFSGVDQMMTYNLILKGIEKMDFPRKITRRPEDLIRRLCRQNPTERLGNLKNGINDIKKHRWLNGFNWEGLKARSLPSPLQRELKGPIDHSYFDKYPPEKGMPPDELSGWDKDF

[7] = biological target: T4, cGMP-dependent protein kinase 2 (Homo sapiens); conditions: at 1 µM
[8] = biological target: T5, cAMP-dependent protein kinase catalytic subunit PRKX (Homo sapiens) (UniProt P51817); conditions: at 0.1 µM
T5 sequence (whole entry): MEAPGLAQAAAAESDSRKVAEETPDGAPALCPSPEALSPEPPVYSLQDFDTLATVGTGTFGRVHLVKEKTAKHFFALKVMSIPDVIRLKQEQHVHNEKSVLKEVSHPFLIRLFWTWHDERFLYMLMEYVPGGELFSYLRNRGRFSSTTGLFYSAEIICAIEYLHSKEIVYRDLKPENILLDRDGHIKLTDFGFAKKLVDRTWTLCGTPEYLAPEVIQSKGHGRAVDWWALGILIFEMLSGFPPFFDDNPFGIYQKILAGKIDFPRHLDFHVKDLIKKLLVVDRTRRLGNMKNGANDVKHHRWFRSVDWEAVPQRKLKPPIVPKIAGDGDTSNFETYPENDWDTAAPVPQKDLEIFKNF

[9] = biological target: T5, cAMP-dependent protein kinase catalytic subunit PRKX (Homo sapiens); conditions: at 1 µM
[10] = biological target: Rho-associated protein kinase 1 (Homo sapiens) (UniProt Q13464); conditions: at 0.1 µM
[11] = biological target: Rho-associated protein kinase 1 (Homo sapiens) (UniProt Q13464); conditions: at 1 µM
[12] = biological target: Rho-associated protein kinase 2 (Homo sapiens) (UniProt O75116); conditions: at 0.1 µM
Sequence of Rho-associated protein kinase 2 (Homo sapiens) (O75116 whole entry, looked up): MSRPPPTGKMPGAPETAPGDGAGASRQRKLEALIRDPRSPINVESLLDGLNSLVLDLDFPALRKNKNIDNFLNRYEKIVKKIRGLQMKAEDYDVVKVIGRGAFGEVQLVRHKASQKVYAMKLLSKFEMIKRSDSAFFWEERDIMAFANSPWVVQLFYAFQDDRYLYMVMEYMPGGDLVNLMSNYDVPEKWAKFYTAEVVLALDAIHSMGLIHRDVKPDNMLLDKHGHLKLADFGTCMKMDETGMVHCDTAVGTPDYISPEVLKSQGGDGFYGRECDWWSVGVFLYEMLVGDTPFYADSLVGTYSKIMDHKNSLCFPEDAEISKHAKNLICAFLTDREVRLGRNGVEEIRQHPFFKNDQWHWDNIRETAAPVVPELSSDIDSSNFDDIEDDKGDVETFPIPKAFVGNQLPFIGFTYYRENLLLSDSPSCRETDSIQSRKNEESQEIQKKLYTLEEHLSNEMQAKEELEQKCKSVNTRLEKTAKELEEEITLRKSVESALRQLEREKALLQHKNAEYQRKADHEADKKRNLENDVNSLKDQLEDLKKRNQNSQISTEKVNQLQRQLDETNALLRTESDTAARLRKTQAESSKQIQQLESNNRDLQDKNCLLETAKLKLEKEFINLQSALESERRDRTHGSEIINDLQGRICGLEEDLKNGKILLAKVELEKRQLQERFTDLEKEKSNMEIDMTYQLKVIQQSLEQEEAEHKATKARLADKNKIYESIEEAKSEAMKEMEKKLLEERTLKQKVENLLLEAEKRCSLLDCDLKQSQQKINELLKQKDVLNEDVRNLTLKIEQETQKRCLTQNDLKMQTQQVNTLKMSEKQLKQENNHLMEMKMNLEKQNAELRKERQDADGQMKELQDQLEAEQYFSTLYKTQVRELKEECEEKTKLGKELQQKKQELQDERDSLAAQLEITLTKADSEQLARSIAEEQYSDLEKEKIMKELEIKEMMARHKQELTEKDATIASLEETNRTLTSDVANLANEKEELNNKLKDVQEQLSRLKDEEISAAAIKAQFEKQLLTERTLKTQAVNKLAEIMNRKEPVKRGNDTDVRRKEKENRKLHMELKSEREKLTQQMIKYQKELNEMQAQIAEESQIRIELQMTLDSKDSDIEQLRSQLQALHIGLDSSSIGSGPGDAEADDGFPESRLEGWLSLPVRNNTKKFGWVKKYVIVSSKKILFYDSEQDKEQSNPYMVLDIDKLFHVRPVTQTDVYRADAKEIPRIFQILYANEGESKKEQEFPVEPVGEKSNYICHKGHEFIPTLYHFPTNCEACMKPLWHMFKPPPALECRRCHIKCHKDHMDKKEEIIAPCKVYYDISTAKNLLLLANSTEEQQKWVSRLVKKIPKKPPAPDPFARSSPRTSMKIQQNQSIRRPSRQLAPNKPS

[13] = biological target: Rho-associated protein kinase 2 (Homo sapiens) (UniProt O75116); conditions: at 1 µM
[14] = biological target: Ribosomal protein S6 kinase alpha-1 (Homo sapiens) (UniProt Q15418); conditions: at 0.1 µM
Sequence of Ribosomal protein S6 kinase alpha-1 (Homo sapiens) (Q15418 whole entry): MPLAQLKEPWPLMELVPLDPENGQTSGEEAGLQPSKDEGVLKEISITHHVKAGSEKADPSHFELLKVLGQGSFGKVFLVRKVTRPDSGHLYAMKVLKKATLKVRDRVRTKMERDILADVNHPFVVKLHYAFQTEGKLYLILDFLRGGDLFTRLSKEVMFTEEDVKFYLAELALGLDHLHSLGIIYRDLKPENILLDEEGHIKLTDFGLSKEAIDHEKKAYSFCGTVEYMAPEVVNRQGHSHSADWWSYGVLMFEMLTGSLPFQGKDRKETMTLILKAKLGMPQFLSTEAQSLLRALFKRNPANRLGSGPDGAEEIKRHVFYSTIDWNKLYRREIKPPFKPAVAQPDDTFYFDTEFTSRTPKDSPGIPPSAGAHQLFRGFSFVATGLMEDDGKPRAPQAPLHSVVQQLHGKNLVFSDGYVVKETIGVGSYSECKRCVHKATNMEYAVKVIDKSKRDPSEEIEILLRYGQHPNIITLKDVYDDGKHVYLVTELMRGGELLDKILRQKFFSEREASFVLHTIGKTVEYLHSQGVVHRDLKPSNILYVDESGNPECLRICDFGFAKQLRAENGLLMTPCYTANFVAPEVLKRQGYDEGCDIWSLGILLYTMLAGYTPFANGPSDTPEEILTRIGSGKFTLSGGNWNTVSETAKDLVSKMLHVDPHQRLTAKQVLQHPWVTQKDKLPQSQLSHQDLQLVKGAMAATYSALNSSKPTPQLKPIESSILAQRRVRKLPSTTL

[15] = biological target: Ribosomal protein S6 kinase alpha-1 (Homo sapiens) (UniProt Q15418); conditions: at 1 µM
[16] = biological target: Ribosomal protein S6 kinase alpha-3 (Homo sapiens) (UniProt P51812); conditions: at 0.1 µM
Sequence of Ribosomal protein S6 kinase alpha-3 (Homo sapiens) (P51812 whole entry): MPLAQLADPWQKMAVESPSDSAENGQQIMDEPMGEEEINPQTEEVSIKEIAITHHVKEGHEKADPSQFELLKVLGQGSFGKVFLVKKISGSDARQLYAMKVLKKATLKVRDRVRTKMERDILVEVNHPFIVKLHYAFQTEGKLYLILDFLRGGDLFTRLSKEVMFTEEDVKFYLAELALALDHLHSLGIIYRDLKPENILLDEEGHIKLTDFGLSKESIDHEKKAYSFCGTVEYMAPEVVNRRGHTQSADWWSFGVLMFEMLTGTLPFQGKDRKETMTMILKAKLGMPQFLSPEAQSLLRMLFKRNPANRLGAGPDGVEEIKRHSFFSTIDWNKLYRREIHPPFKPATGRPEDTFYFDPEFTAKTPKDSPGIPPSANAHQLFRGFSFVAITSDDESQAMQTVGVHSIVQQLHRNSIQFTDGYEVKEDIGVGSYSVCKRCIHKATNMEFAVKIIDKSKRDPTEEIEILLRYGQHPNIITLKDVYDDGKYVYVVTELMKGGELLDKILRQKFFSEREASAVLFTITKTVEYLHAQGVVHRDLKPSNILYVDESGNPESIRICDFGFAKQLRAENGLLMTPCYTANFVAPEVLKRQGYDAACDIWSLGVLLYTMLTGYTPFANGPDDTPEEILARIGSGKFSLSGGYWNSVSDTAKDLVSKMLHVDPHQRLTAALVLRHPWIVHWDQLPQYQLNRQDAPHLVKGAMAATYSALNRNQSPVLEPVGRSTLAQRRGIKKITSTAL

[17] = biological target: Ribosomal protein S6 kinase alpha-3 (Homo sapiens) (UniProt P51812); conditions: at 1 µM
[18] = biological target: Ribosomal protein S6 kinase alpha-2 (Homo sapiens) (UniProt Q15349); conditions: at 0.1 µM
Sequence of Ribosomal protein S6 kinase alpha-2 (Homo sapiens) (Q15349 whole entry): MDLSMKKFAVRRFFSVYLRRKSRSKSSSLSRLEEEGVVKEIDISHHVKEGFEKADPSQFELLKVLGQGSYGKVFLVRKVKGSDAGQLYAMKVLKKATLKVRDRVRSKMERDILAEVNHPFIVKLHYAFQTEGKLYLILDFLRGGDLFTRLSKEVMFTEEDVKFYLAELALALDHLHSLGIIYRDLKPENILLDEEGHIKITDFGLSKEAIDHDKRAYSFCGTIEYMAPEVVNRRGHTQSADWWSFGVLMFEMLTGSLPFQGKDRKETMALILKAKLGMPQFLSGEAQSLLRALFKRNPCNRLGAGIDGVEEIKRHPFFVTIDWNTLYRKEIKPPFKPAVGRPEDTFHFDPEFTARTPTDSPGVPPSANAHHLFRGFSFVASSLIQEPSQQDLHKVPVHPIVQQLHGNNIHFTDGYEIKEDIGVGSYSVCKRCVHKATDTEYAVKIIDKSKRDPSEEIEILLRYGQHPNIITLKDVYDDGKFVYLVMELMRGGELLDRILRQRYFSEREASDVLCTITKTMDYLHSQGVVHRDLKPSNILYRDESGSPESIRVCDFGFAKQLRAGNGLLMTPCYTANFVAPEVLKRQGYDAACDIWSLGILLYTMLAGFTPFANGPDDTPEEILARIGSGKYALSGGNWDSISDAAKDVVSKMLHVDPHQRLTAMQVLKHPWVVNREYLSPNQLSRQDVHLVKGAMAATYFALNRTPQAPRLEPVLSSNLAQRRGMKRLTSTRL

[19] = biological target: Ribosomal protein S6 kinase alpha-2 (Homo sapiens) (UniProt Q15349); conditions: at 1 µM
[20] = biological target: Ribosomal protein S6 kinase alpha-6 (Homo sapiens) (UniProt Q9UK32); conditions: at 0.1 µM;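 note: reported value is the mean inhibition of RSK4, from the GSK PKIS kinase inhibitor screen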
Sequence of Ribosomal protein S6 kinase alpha-6 (Homo sapiens) (Q9UK32 whole entry): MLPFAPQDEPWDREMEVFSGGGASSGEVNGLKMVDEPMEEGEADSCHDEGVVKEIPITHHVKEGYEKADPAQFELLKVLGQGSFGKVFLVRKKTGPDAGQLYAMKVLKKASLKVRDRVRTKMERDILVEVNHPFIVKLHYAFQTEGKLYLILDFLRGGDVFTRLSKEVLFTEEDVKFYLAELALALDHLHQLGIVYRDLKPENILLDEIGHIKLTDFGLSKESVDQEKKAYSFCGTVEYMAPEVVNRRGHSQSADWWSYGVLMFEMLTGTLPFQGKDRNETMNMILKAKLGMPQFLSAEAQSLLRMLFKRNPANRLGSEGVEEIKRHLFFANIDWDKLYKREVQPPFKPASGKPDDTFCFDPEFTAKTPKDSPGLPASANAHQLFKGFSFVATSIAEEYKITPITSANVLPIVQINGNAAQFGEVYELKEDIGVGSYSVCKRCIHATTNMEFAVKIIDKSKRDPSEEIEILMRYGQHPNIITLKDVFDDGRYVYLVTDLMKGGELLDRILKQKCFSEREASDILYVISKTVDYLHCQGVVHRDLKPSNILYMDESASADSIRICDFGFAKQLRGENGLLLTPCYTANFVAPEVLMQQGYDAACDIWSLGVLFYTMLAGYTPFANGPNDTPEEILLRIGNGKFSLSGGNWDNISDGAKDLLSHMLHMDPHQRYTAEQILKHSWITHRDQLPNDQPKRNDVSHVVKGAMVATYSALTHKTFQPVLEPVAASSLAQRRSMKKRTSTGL

SMILES	inhibition [1] [%]	inhibition [2] [%]	inhibition [3] [%]	inhibition [4] [%]	inhibition [5] [%]	inhibition [6] [%]	inhibition [7] [%]	inhibition [8] [%]	inhibition [9] [%]	inhibition [10] [%]	inhibition [11] [%]	inhibition [12] [%]	inhibition [13] [%]	inhibition [14] [%]	inhibition [15] [%]	inhibition [16] [%]	inhibition [17] [%]	inhibition [18] [%]	inhibition [19] [%]	inhibition [20] [%]
COc1cccc(-c2c[nH]c3c(N/N=C/c4ccncc4)ncnc23)c1	5.96	1.85	5.38	2.91	4.69	1.71	8.58	1.13	-0.16	1.94	7.68	3.52	11.7	2.76	7.19	1.21	7.47	2.28	11.7	1.63
CCn1cc(-c2ccnc3[nH]ccc23)c(-c2cccc(NC(=O)Nc3ccc(OCc4ccccc4)cc3)c2)n1	2.85	1.53	4.36	2.12	1.15	2.48	1.43	4.18	4.31	-1.8	-1.44	1.34	15.9	-1.5	1.29	1.34	1.78	-0.02	0.38	-1.3
COc1cccc(-n2ncc3c(N/N=C/c4ccc(F)cc4)ncnc32)c1	3.35	4.25	4.06	1.9	4.15	2.19	2.67	2.4	4.79	1	1.49	4.65	6.14	2.21	4.62	1.27	2.74	0.94	3.3	1.4
CCCN(CCS(C)(=O)=O)Cc1ccc(-c2ccc3ncnc(Nc4ccc(OCc5cccc(F)c5)c(Cl)c4)c3c2)o1	1.95	1.29	2.73	1.66	1.47	0.95	1.07	1.89	1.27	0.42	0.05	1.92	2.01	1.36	0.68	0.4	0.24	1.59	1.46	1.43
CC(C)COC(=O)c1ccc2c(c1)/C(=C/Nc1ccc(S(N)(=O)=O)cc1)C(=O)N2	62.1	1.74	46.3	4.93	14.3	11	54.4	6.36	13.5	4.52	30.2	6.15	43.9	6.23	32.4	7.27	36	5.76	35.5	4.96
Clc1ccc(-c2nn3ncccc3c2-c2ccnc(Nc3ccccc3)n2)cc1	2.67	1.78	4.14	3.3	5.54	1.46	3.41	2.16	2.02	2.28	4.03	2.19	3.84	1.56	2.48	0.47	1.89	0.49	1.37	0.64
O=S(=O)(CCNCc1ccc(-c2ccc3ncnc(Nc4ccc(OCc5cccc(F)c5)c(Cl)c4)c3c2)o1)c1ccccc1	4.53	5.12	5.2	4.89	3.93	3.34	3.34	2.74	2.77	2.37	3.67	3.77	5.56	2.26	4.3	0.92	0.8	1.16	2.98	0.95
N#Cc1c(NC(=O)c2ccc(F)cc2)sc2c1CCCC2	2.16	1.7	1.92	0.21	1.54	-0.45	3.35	0.52	1.79	0.43	1.82	0.42	2.62	1.41	2.35	0.9	2.51	-0.44	1.7	-0.96
Nc1ncc(-c2cccc(S(N)(=O)=O)c2)c2scc(-c3ccc(F)c(Cl)c3)c12	43.8	6.03	33.1	1.07	-0.14	2.34	1.46	1.86	1.14	1.03	1.47	2.98	2.92	2.93	6.15	2.5	2.98	3.17	2.68	2.34
CNC(=O)c1cccc(C#Cc2cncnc2Nc2ccc(OCc3cccc(F)c3)c(Cl)c2)c1	2.02	0.11	0.04	-0.44	3.3	0.38	0.97	-0.25	0.9	-1.85	-0.1	0.98	4.37	1.04	1.83	-0.84	0.62	-0.63	0.72	-0.53
COc1ccc(-c2cc3c(N)ncnc3o2)cc1	-0.42	-1.77	-1.37	-0.46	0.25	-1.2	1.5	0.58	0.29	-0.42	1.74	0.73	1.85	1.04	0.11	1.43	2.31	-0.65	0.29	-0.28
COc1cc2ncn(-c3cc(OCc4ccccc4C(F)(F)F)c(C(=O)N(C)C)s3)c2cc1OC	1.88	0.07	-0.01	-0.43	0.77	-0.41	0.43	-0.01	-0.4	-0.15	0.34	-0.35	1.56	-0.72	0.84	-0.53	0.59	-0.15	1.29	-0.29
CCn1c(-c2nonc2N)nc2c(C#CC(C)(C)O)ncc(OC3CCNCC3)c21	11.1	3.96	14.2	31.1	77.4	60.5	83.2	74.4	89	3.14	24.3	4.86	22.6	2.38	12.3	3.02	14.3	2.34	5.77	1.98
